GLP-1R inv ag = acts as inverse agonist at human GLP-1 receptor; HEK293 GLP-1R CRE-luciferase, luminescence, 24 h; GLP-1R form is constitutively active; Potency, µM (doses to about 38.3 µM), for inactives: at the top dose activity change, negative = inhibition, most hits filed as inhibitors; hit rate 1.6% among 410,000; AID 624417; note: potency is the fitted concentration of half-maximal effect; % is set by controls: 0 for no effect and ±100 for the full control effect; nearly all actives have a fitted effect of over 55% in size
Target sequence (P43220 whole entry, looked up): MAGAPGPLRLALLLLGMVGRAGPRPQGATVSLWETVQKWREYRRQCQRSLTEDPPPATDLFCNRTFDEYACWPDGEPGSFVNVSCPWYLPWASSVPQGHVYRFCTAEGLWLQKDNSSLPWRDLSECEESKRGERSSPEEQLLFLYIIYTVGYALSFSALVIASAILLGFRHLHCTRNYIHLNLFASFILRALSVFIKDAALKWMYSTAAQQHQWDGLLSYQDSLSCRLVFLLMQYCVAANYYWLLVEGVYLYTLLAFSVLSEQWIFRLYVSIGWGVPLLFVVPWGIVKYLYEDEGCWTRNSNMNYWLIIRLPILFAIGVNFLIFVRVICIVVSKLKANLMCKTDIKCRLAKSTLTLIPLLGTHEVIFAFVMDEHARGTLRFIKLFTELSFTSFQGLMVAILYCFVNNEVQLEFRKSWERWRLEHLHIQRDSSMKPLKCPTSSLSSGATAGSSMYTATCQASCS
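GLP-1R inverse agonism mode: basal reporter luminescence in engineered HEK293 cells measured after one day of compound exposure at 37 deg C, with a 12 min room-temperature detection step.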
ClpP mod = qHTS Assay for Activators of ClpP. AID 651965, 2013. ATP-dependent Clp protease proteolytic subunit (Bacillus subtilis (strain 168)), P80244. hit rate 1.9% among 340,000. Potency, µM (highest dose often 57.5 µM), inactives show top-dose activity change, negative = active. purified B. subtilis ClpP, FRET peptide cleavage, 20 min; active = well fitted falling curve with a large enough effect; inconclusive = small, poorly fitted or top-dose-only effect; inactive = no such curve, though single readings can be large or run the other way; note: potency is the fitted concentration of half-maximal effect; the source files actives as falling curves though it sought activators and does not explain the sign; nearly all actives have a fitted effect of over 65% in size
Target sequence (P80244 whole entry, looked up): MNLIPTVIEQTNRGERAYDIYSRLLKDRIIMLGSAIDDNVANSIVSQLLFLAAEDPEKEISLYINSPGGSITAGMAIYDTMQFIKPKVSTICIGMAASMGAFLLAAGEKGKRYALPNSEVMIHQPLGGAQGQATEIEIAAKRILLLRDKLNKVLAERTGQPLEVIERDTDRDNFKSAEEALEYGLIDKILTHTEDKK
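FRET quenching reversal measured ClpP activation: 10 microg/mL B. subtilis ClpP at pH 8 with the FRET-FV decapeptide, read at 430 nm after 320 nm excitation. The 20-min minus 0-min signal was scaled between DMSO/no-enzyme wells and ADEP (5.8 microM final).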
GLP1R ag = activates the human GLP-1 receptor. P43220. HEK293 GLP-1R CRE-luciferase, luminescence, 4-6 h; cells express a hypersensitive GLP-1R form. Potency, µM (titrated, usually from 45.6 µM), for inactives: at the top dose activation, usual class: activators. hit rate 0.007% among 380,000. AID 624172; note: potency is the fitted concentration of half-maximal effect; % of control where 0% means no effect
GLP1R cytotox = cytotoxicity in counter-screen for GLP-1R inverse agonists | AID 624418 | Potency, µM (doses to about 38.3 µM), for inactives: at the top dose activity change, negative = inhibition, usual class: inhibitors | hit rate 0.13% among 410,000 | HEK293 cAMP-luciferase reporter cells, luminescence, 24 h;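 note: loss of luciferase light is scored as toxicity; potency is the fitted concentration of half-maximal effect; % is set by controls: 0 for no effect and ±100 for the full control effect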
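Compound-treated cells are incubated 24 hr at 37 deg C under 5% CO2 after a 12 hour attachment period, then luciferase detection reagent is added and luminescence is measured following 12 min at room temperature; lowered signal indicates toxicity.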
D3 antag = blocks the human D3 dopamine receptor; P35462; D3R cells, DiscoveRx beta-arrestin luminescence, antagonist mode; stronger effect = lower value; max response, negative = inhibition, %; hit rate 2.5% among 360,000; in the data active = max response below about -50%; inconclusive = no clear call, values can overlap the other calls; note: % is set by controls: 0 for no effect and ±100 for the full control effect
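Cells plated overnight at 1500 cells/well, then exposed to library compounds with dopamine controls for 90 minutes at 37 degrees C. DiscoveRx reagent added for 30–60 minutes at room temperature; luminescence read, quantitative HTS format.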
DRD3 agonist = D3 dopamine receptor (human) agonism; D3R DiscoveRx beta-arrestin cells, luminescence, 90 min; max activation, %; hit rate 0.58% among 410,000; AID 652048; in the data active = max activation above about 30%; note: 0% is about no effect
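Cells at 1500/well, incubated overnight, then treated with pinned compounds (dopamine as control) for 90 min at 37 degrees C. DiscoveRx reagent added for 30 - 60 minutes at room temperature; luminescence read.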
Numbers without * were called inactive; ? = inconclusive; nt = not tested or not shown; [ ] = dose if it differs, or a comment. This is a sample that favours compounds with a hit; in the whole collection about 5.7% have one here. Unless noted, calls come from the whole dose curve; as a rule, active = well fitted curve in the direction sought with a large enough effect; inconclusive = small, poorly fitted or top-dose-only effect, or another doubt; inactive = no such curve, though single readings can be large; an effect the other way counts as inactive or inconclusive.

SMILES	GLP-1R inv ag	ClpP mod	GLP1R ag	GLP1R cytotox	D3 antag	DRD3 agonist
COc1ccc(S(=O)(=O)N(C)C[C@@H]2OCc3cn(nn3)CCCC(=O)N([C@@H](C)CO)C[C@H]2C)cc1	5%	0%	-6%	-11%	4	-4
CCOc1ccccc1NC(=O)C(=O)NCCc1sc(-c2cccc(F)c2)nc1C	5%	1%	nt	-5%	nt	7
CSCCNC(=O)c1ccc(OC2CCN(CCc3ccccc3)CC2)cc1	-25%	-3%	9%	-8%	-79*	-17
CCCCC1=NN(C(=O)c2ccncc2)C(O)(C(F)(F)F)C1 (stereo not given)	?	-4%	4%	-1%	-4	-3
CCOc1ccc2nc(NC(=O)CSc3nc(SC)ns3)sc2c1	-25%	28µM*	-12%	-23%	-8	5
Cc1cccc(NNC(=S)Nc2ccccc2)c1	5.6µM*	-1%	-1%	?	-2	2
O=C(c1ccc(NC2=NC3CS(=O)(=O)CC3S2)cc1)N1CCN(c2ccccc2F)CC1 (stereo not given)	-4%	-2%	7%	5%	-61*	-10
COc1cc2[nH]c(=S)nc(NCc3ccccn3)c2cc1OC	5%	nt	5%	?	-13	4
CC(C)(C)C1CCc2nc(NC(=O)c3cccc(Cl)c3)sc2C1 (stereo not given)	?	?	nt	-14%	nt	-3
CCOc1ccc(Nc2nc(N)nc(CCl)n2)cc1	5µM*	1%	?	?	-13	6
COc1cccc(C(=O)Nc2ccc(NC(=O)C3CCCCC3)nc2)c1	?	nt	7%	-20%	4	0
CCCS(=O)(=O)N1CCN(CC2CC3C=CC2C3)CC1 (stereo not given)	4%	0%	5%	8%	-21	-6
CCOC(=O)C(C(=O)OCC)c1cc(Br)c2noc3c2c1C(=O)c1ccccc1-3	9%	0%	-4%	?	-102*	-19
CC(C(=O)NC1CCCC1)N1CCN(Cc2ccccc2)CC1 (stereo not given)	-25%	nt	14%	-14%	-3	-21
CCCc1nc2ccccc2n1CC(O)COc1ccc(C(=O)OC)cc1 (stereo not given)	-3%	-3%	nt	-3%	nt	4
CC(=O)Nc1ccc(SC[C@H](Cc2ccccc2)N2CC[C@@H](N)CCC2=O)cc1	nt	-2%	nt	nt	nt	nt
Cc1onc(-c2c(F)cccc2Cl)c1C(=O)O/N=C(\N)c1ccc([N+](=O)[O-])o1	-4%	nt	7%	6%	8	33*
CCOc1ccc(S(=O)(=O)N(C)c2ccc(OCC(=O)NCC3CCCCC3)cc2)cc1	?	-11%	4%	-20%	-79*	-11
O=C(Nc1cccc(CNCCc2c[nH]c3ccccc23)c1)c1ccccc1Cl	?	2%	-1%	?	-96*	-13
Cc1nnc(N2CCCC(C(=O)Nc3cccc(C(F)(F)F)c3)C2)c2nn(-c3ccccc3)c(C)c12 (stereo not given)	-16%	4%	nt	?	nt	10
CNc1oc(/C=C/c2cc(OC)c(OC)c(OC)c2)nc1C#N	3%	4%	nt	55%	nt	1
Cc1ccc(-n2nc(CO)c(C(=O)NC(C)CCCc3ccccc3)n2)cc1C (stereo not given)	?	35µM*	nt	2%	nt	4
NC[C@@H]1O[C@H](OC2[C@@H](CO)O[C@@H](OC3[C@H](O)[C@H](N)C[C@H](N)[C@H]3OC3O[C@H](CO)[C@@H](O)[C@H](O)[C@@H]3N)[C@H]2O)C(N)[C@H](O)[C@@H]1O (stereo not given in full)	nt	nt	-7%	nt	nt	nt
Cn1c(=O)c2c(nc(N3CCNCC3)n2Cc2cccc3ccccc23)n(C)c1=O	-27%	0%	5%	-7%	-69*	-9
Cc1ccc(C(=O)Nc2ccccc2C(=O)OCc2cc(=O)n3nc(C(C)C)sc3n2)cc1	7%	3%	nt	-9%	nt	2
SMILES	GLP-1R inv ag	ClpP mod	GLP1R ag	GLP1R cytotox	D3 antag	DRD3 agonist
O=C(N/N=C/c1c[nH]c2ccccc12)c1ccn(Cc2ccc(Cl)cc2)n1	?	-9%	-1%	-11%	-16	6
Cc1c(NC2=NC3(CCCCC3)Cc3ccccc32)c(=O)n(-c2ccccc2)n1C	-31%	-4%	-2%	-6%	4	3
Cc1cccc(N2C(=O)C3C4C=CC(CC4)C3C2=O)c1 (stereo not given)	-28%	2%	0%	7%	-13	-4
CC1(Oc2cccc(F)c2)CCN(Cc2csc3ccccc23)C1 (stereo not given)	?	-1%	-2%	-1%	-106*	-11
O=C(CSc1nnc(SCc2ccc(Cl)cc2)s1)N/N=C/c1c[nH]c2ccccc12	?	-1%	4%	?	-2	18
COc1ccc(NC(=O)CCc2c(C)nn(-c3ccc(N4CCOCC4)nn3)c2C)cc1Cl	47%	-2%	nt	-19%	nt	1
Nc1nc2c(ncn2[C@H]2C[C@H](O)[C@@H](CO)O2)c(=O)[nH]1	3%	1%	6%	2%	0	-8
COc1ccc(-c2nc(-c3ccc(NC(=O)c4ccc(Br)o4)cc3)no2)cc1OC	?	-21%	-7%	11%	61	38*
C=CCNCCOc1ccc(C)cc1[N+](=O)[O-]	-8%	-3%	-4%	-7%	-72*	-13
Cc1cc(NC(=O)c2c(F)cccc2Cl)n(-c2nc3ccccc3[nH]2)n1	?	-1%	-11%	-4%	29	-8
COc1ccc(CNc2oc(-c3ccc(COc4ccc(OC)cc4)o3)nc2C#N)cc1	?	22µM*	nt	-2%	nt	-3
Cc1ccc(-c2cc3ccccc3nc2N2CCOCC2)cc1	?	nt	1%	7%	2	-5
Cc1ccc(-n2c(=O)[nH]c3cc(C(=O)NCCc4ccccc4)ccc3c2=O)cc1	1%	?	nt	-10%	nt	9
CCC(C)NCCOCCOc1ccc(C)cc1Br (stereo not given)	-6%	-1%	35%	?	-70*	-13
CC(C)(C)OC(=O)N(CCc1ccccc1)Cc1cccc(OCc2cccc(NC(=O)c3ccccc3)c2)c1	10µM*	?	-3%	1%	5	-13
